In PubChem BioAssay AID1345082 (National Center for Advancing Translational Sciences (NCATS), 2018):
“And” between values parts separate entries of the source, which are not always exact repeats. Equal entries are not always repeated. Among all 94,000 compounds or so, about 4,000 (4.3%) were called active. Another 29% or so got no clear call; they are omitted. Calls come from the whole dose curve; as a rule, active = well fitted inhibition curve with a large enough effect; inconclusive = small, poorly fitted or top-dose-only effect; inactive = no such curve, though single readings can be large or run the other way. Shown is part of a subset that was picked to be rich in actives.

Test: Cytotoxic Profiling in NIH 3T3 Cell Line of Diverse Libraries Using Quantitative High-Throughput Screening; note: nearly all actives have a fitted effect of over 55% in size
Conditions: NIH 3T3 viability, CellTiter-Glo ATP luminescence, 48-72 h; series mostly up to 96.7 µM; activity change, negative = cytotoxicity: at the top concentration
In short: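 Cytotoxicity is measured as loss of cellular ATP: NIH 3T3 cells (400/well) are exposed to compound for 48 or 72 hr at 37 °C, then CellTiter-Glo luminescence is imaged after 10 min at room temperature.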
% is set by controls: 0 for no effect and ±100 for the full control effect; potency is the fitted concentration of half-maximal effect.

**Q.** For `COc1cccc(NC(=O)Cn2c(-c3ccccc3)nc(C)cc2=O)c1`, which “activity change, negative = cytotoxicity” value is on record?
**A.** -26.4% (inactive)

**Q.** With `CC(=O)N1CCN(C(=O)C[C@@H]2c3nc(NC(=O)c4cccs4)sc3C[C@@H]3[C@](C)(CO)[C@H](O)CC[C@]32C)CC1` as the compound, how does the “activity change, negative = cytotoxicity” value read?
**A.** -7.77% (inactive)

**Q.** Which “activity change, negative = cytotoxicity” value does the source give for `Cc1nc2c(c(-c3ccc(Cl)cc3)n1)CCN([S+](=O)([O-])c1c(C)noc1C)CC2` here?
**A.** -12.1% (inactive)

**Q.** For `COC(=O)[C@@H]1C[C@@H](NC(=O)c2ccc(-c3nnn(C)n3)cc2)CN1C`, which “activity change, negative = cytotoxicity” value is on record?
**A.** 0.0956% (inactive)

**Q.** With `Cc1cnc(CC2CCN(S(=O)(=O)c3ccc(C#N)cc3)C2)n1Cc1ccccc1` (configuration not stated) as the compound, how does the “activity change, negative = cytotoxicity” value read?
**A.** -19.8% (inactive)

**Q.** For `CCOc1ccc(NC(=O)C2(Cc3cccnc3)CCCCC(=O)N2)cc1` (configuration not stated), which “outcome” value is on record?
**A.** inactive

**Q.** With `C=CCN(C)C(=O)[C@@H](C)C1CC[C@@]2(C)Cc3sc(Nc4c(Cl)cccc4Cl)nc3[C@@H](C)[C@@H]2[C@H]1O` (some centres not stated) as the compound, how does the Potency read?
**A.** 44.7 µM (active)

**Q.** Which Potency does the source give for `CN1C[C@@H](NC(=O)c2ccc(C#N)cc2)C[C@H]1c1nc(-c2ccc(OC(F)(F)F)cc2)no1` here?
**A.** 39.8 µM (active)

**Q.** Which Potency does the source give for `O=C(C1CCCC1)N1Cc2ccccc2CC2(CCCCN2CC2CCNCC2)C1` (configuration not stated) here?
**A.** 17.8 µM (active)

**Q.** Which “outcome” value does the source give for `O=C(c1ccccc1)N1CCCCC1c1nc(C2CC2)n[nH]1` (configuration not stated) here?
**A.** inactive

**Q.** Which “activity change, negative = cytotoxicity” value does the source give for `COc1ncccc1Nc1ncc(-c2ccccc2)c2c1OCC2` here?
**A.** -15% [at 138 µM] (inactive)

**Q.** Which “activity change, negative = cytotoxicity” value does the source give for `O=C(Cc1cccc(Cl)c1)N1CCCN(c2ccc3nnc(C4CC4)n3n2)CC1` here?
**A.** -5.27% (inactive)

**Q.** For `Cc1ccc(CN2C[C@@H](CO)[C@H](c3nc(C)no3)C2)nc1`, which “activity change, negative = cytotoxicity” value is on record?
**A.** -11.2% (inactive)

**Q.** For `O=C(NCc1cccc(F)c1)C1CN(c2ccccc2)C(=O)N1` (configuration not stated), which “outcome” value is on record?
**A.** inactive

**Q.** For `CS(=O)(=O)c1cnc(NCCN2CCOCC2)nc1C1CCCNC1` (configuration not stated), which “activity change, negative = cytotoxicity” value is on record?
**A.** -2.38% (inactive)

**Q.** For `Cc1ccc(-c2nnc3ccc(-c4ccoc4)nn23)nc1`, which Potency is on record?
**A.** 100 µM (active)

**Q.** Which Potency does the source give for `O=Cc1ccccc1-c1ccc(O)cc1` here?
**A.** 79.4 µM (active)

**Q.** Which Potency does the source give for `Cc1ccc(Cl)cc1NC(=O)CN1C(=O)NC(c2ccc(Cl)cc2)C2=C1COC2=O` (configuration not stated) here?
**A.** 35.5 µM (active)

**Q.** Which Potency does the source give for `Cc1cc(=O)n(CC(=O)NCCc2ccc(Cl)cc2)c(N2CCc3ccccc3C2)n1` here?
**A.** 25.1 µM (active)

**Q.** With `Cc1nn(CCC#N)c(C)c1[C@@H]1C=C[C@@H](NS(=O)(=O)c2ccccc2)C1` as the compound, how does the Potency read?
**A.** 25.1 µM (active)

**Q.** With `COCC(=O)Nc1ccc([C@@H](O)[C@H]2COCC(=O)N2Cc2ccc(C(F)(F)F)cc2)cc1` as the compound, how does the “activity change, negative = cytotoxicity” value read?
**A.** -11.3% (inactive)

**Q.** With `CCOc1ncccc1CNC(=O)c1cc(S(N)(=O)=O)ccc1F` as the compound, how does the “activity change, negative = cytotoxicity” value read?
**A.** -29.4% (inactive)

**Q.** With `CNC(=O)c1cc(C2CC2)nc2onc(C3CCN(C(=O)Cc4ccc(OC)cc4)CC3)c12` as the compound, how does the “activity change, negative = cytotoxicity” value read?
**A.** -23.1% (inactive)

**Q.** For `Cc1cc(C(=O)N2CCn3nc(C(=O)Nc4ccccc4)cc3C2)cc(=O)[nH]1`, which “outcome” value is on record?
**A.** inactive

**Q.** For `COCC1CN(C)CC12CCN(C(=O)C1CCOCC1)CC2` (configuration not stated), which “activity change, negative = cytotoxicity” value is on record?
**A.** -0.42% (inactive)

**Q.** Which “activity change, negative = cytotoxicity” value does the source give for `COc1cccc(-c2cc(C(=O)N3CCN(C(C)=O)CC3)c3cnn(C)c3n2)c1` here?
**A.** -17.5% (inactive)

**Q.** With `CCCN1CCN(c2ccc(C(=O)N(C)Cc3ccc4ccccc4n3)cn2)CC1` as the compound, how does the “activity change, negative = cytotoxicity” value read?
**A.** -1.06% (inactive)

**Q.** Which “activity change, negative = cytotoxicity” value does the source give for `C[C@@H]1CN(C(=O)CNS(=O)(=O)c2cccs2)C[C@@]1(O)C1CC1` here?
**A.** 2.19% (inactive)

**Q.** Which “activity change, negative = cytotoxicity” value does the source give for `COCCNC(=O)[C@@H]1CCC[C@@H](NCc2ccc(F)cc2)CN(C)C(=O)C1` here?
**A.** -11.3% [at 174 µM] (inactive)

**Q.** With `CC(C)c1nc2c(c(-c3ccc(Cl)cc3)n1)CN(C(=O)c1ccccc1)CC2` as the compound, how does the “activity change, negative = cytotoxicity” value read?
**A.** -19.8% (inactive)

**Q.** For `CCn1ccnc1CN(C)C1CCCN(CCc2ccccc2)C1` (configuration not stated), which “activity change, negative = cytotoxicity” value is on record?
**A.** -15.6% (inactive)

**Q.** For `CN(CC1CCOCC1)C(=O)c1ccc(Cl)cc1`, which “activity change, negative = cytotoxicity” value is on record?
**A.** -0.189% (inactive)

**Q.** With `COc1ccc(CN[C@@H]2CCC[C@@H](C(=O)NCc3cc(C)on3)CC(=O)N(C)C2)cn1` as the compound, how does the “outcome” value read?
**A.** inactive [at 174 µM]

**Q.** Which “activity change, negative = cytotoxicity” value does the source give for `O=C1CCCN1CCCN1C(=O)[C@@H]2C[C@@H](O)CN2C2(CN(C3CCOCC3)C2)C1=O` here?
**A.** -0.373% [at 174 µM] (inactive)

**Q.** Which “activity change, negative = cytotoxicity” value does the source give for `COc1ccc(CN2CCN3C(=O)N(c4ccccc4)C[C@H]3C2)cn1` here?
**A.** -29.7% [at 174 µM] (inactive)

**Q.** Which “activity change, negative = cytotoxicity” value does the source give for `CCCn1ncc(C(=O)NCC2(O)CCCNC2)c1C` (configuration not stated) here?
**A.** 3.08% (inactive)

**Q.** With `O=C(C1CCCC1)N1C[C@@H](CO)[C@H](c2ccncc2)C1` as the compound, how does the “activity change, negative = cytotoxicity” value read?
**A.** 2.17% (inactive)

**Q.** For `COc1ccc(-c2ncc3c(n2)OCCN(Cc2ccccc2)C3=O)cn1`, which Potency is on record?
**A.** 35.5 µM (active)

**Q.** For `CN1CC(=O)N(C2CCCNCC2)Cc2c1ncnc2N1CCCC(F)C1` (configuration not stated), which “activity change, negative = cytotoxicity” value is on record?
**A.** -4.05% (inactive)

**Q.** Which Potency does the source give for `COc1ccc(-c2nc3ccncc3[nH]2)cc1` here?
**A.** 10 µM (active) and 17.8 µM (active)

**Q.** With `COc1ccc2nc(C[C@@H]3C[C@@H](C(C)C)[C@H](CNC(=O)CC(C)(C)CC(=O)O)C=C3C)[nH]c2c1` as the compound, how does the “activity change, negative = cytotoxicity” value read?
**A.** -22.3% (inactive)

**Q.** For `O=C(N[C@@H]1CN(c2ncccn2)C[C@H]1CO)c1ccco1`, which “activity change, negative = cytotoxicity” value is on record?
**A.** -10.3% (inactive)

**Q.** With `CC(=O)N1CCC(NC[C@@H]2C=C(C)[C@H](Cc3nc4ccccc4n3C)C[C@H]2C(C)C)CC1` as the compound, how does the “activity change, negative = cytotoxicity” value read?
**A.** -14.2% (inactive)

**Q.** With `Cc1nc(-c2ccccc2OC2CN(C(=O)c3ccnn3C)C2)no1` as the compound, how does the “activity change, negative = cytotoxicity” value read?
**A.** -10.8% (inactive)

**Q.** With `CC(C)(C)c1ccc(C(=O)N2C[C@@H](CO)[C@H](c3ccccn3)C2)cc1` as the compound, how does the “activity change, negative = cytotoxicity” value read?
**A.** -21% (inactive)

**Q.** For `O=C(NCCOc1ccccc1)c1nc2c(o1)CCN(CC1CCCCC1)CC2`, which Potency is on record?
**A.** 79.4 µM (active)

**Q.** For `Cc1noc(-c2cccc(OC3CN(C(=O)CN4C(=O)CCC4=O)C3)c2)n1`, which “activity change, negative = cytotoxicity” value is on record?
**A.** 2.78% (inactive)

**Q.** With `N#Cc1cccc(CN2CCCN(S(=O)(=O)c3ccccc3)CCC(=O)NCC2)c1` as the compound, how does the “activity change, negative = cytotoxicity” value read?
**A.** -29.7% (inactive)

**Q.** Which “activity change, negative = cytotoxicity” value does the source give for `CCn1cc(S(=O)(=O)N2CC[C@@H]3C(=O)NCCCCCCN(Cc4ccncc4)[C@@H]3C2)cn1` here?
**A.** -21.9% (inactive)

**Q.** Which Potency does the source give for `CSc1ccc(-c2cccc(CN3CCC(N[S+](=O)([O-])c4cccs4)CC3)c2)cc1` here?
**A.** 12.6 µM (active)

**Q.** Which “activity change, negative = cytotoxicity” value does the source give for `O=c1[nH]c(N2CCOCC2)nc2c1CCN(Cc1cccc(F)c1)CC2` here?
**A.** 4.36% (inactive)

**Q.** For `O=C(c1cccnc1)N1CCN(c2cc(-c3ccccc3)[nH]n2)CC1`, which “activity change, negative = cytotoxicity” value is on record?
**A.** -25.7% (inactive)

**Q.** For `CN1[C@@H](CCC(=O)N2CCCC2)CNC(=O)[C@@H]2[C@H]1CCN2Cc1ccc(S(C)(=O)=O)cc1`, which “activity change, negative = cytotoxicity” value is on record?
**A.** 3.65% (inactive)

**Q.** For `Cn1ncc(N2CCC(C(=O)NC3CCCC3)C2)cc1=O` (configuration not stated), which “activity change, negative = cytotoxicity” value is on record?
**A.** -3.98% (inactive)

**Q.** With `CC(=O)N1CCC[C@@H]1C(=O)N1CCC(N2CCOC2=O)CC1` as the compound, how does the “activity change, negative = cytotoxicity” value read?
**A.** -12.4% [at 138 µM] (inactive)

**Q.** Which “activity change, negative = cytotoxicity” value does the source give for `Cc1noc(C)c1CC(=O)NCC12CCC=C1N(Cc1ccccc1)C(=O)CC2` (configuration not stated) here?
**A.** -15% (inactive)

**Q.** Which “activity change, negative = cytotoxicity” value does the source give for `O=S(=O)(NCC1CNCCOC1)c1ccc(F)c(F)c1F` (configuration not stated) here?
**A.** 2.03% (inactive)

**Q.** For `Cc1nc2cnccn2c1C(=O)NC1CCCC1`, which “activity change, negative = cytotoxicity” value is on record?
**A.** -26.7% [at 138 µM] (inactive)

**Q.** Which “activity change, negative = cytotoxicity” value does the source give for `Cc1nc(CCNc2nccc(-c3cccnc3)n2)nc2c1CCCC2` here?
**A.** 2.97% (inactive)

**Q.** Which “activity change, negative = cytotoxicity” value does the source give for `O=C(NCCc1ccccc1)c1ccc2c(c1)OCCN(CCC(F)(F)F)C2` here?
**A.** -8.88% [at 138 µM] (inactive)

**Q.** For `O=C(NCCc1ccccc1)c1ccc2nnc(-c3cccc(C(F)(F)F)c3)n2c1`, which Potency is on record?
**A.** 39.8 µM (active)

**Q.** For `Cc1noc2c(N3CC[S+](=O)([O-])CC3)cc(-c3ccc(Cl)cc3)nc12`, which Potency is on record?
**A.** 10 µM (active)
